# Measured values reported in PubChem BioAssay (NCI).
# About 83,000 compounds went through this panel and 20% of them were active in at least one assay; those are over-represented in the sample as a whole.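 Percent growth is the endpoint: 0 to 100 indicates growth inhibition (40 means 60% inhibition), 0 means no net growth, and negative values indicate cell death.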 Values without a mark were called inactive. Calls of active or inactive are those of the source. The calls were made as follows: active = growth percent below 10; inactive = the rest.
# Tests used:
# Test in all cases: NCI-60 one-dose screen, 48 h (100 = growth as untreated, 0 = no growth, -100 = all killed)
# Settings in all cases: 10 µM unless noted
# [1] = test system: SR leukemia
# [2] = test system: RPMI-8226 leukemia
# [3] = test system: OVCAR-8 ovarian
# [4] = test system: OVCAR-5 ovarian
# [5] = test system: OVCAR-4 ovarian
# [6] = test system: SK-OV-3 ovarian
# [7] = test system: IGROV1 ovarian
# [8] = test system: OVCAR-3 ovarian
# [9] = test system: HS 578T breast
# [10] = test system: NCI/ADR-RES ovarian
# [11] = test system: BT-549 breast
# [12] = test system: MDA-MB-435 melanoma
# [13] = test system: SW-620 colon
# [14] = test system: MCF7 breast
# [15] = test system: HCT-116 colon
# [16] = test system: HCC-2998 colon
# [17] = test system: KM12 colon
# [18] = test system: T-47D breast
Compound,growth [1],growth [2],growth [3],growth [4],growth [5],growth [6],growth [7],growth [8],growth [9],growth [10],growth [11],growth [12],growth [13],growth [14],growth [15],growth [16],growth [17],growth [18]
C=C[C@@H]1C[C@@H]2Cc3c(C)cc(C)cc3N1O2,6.7% (active),74.7%,98%,86.5%,83.6%,105%,106%,103%,92.1%,102%,112%,101%,102%,97.6%,104%,103%,104%,
CCCCN(CCCC)C(=O)CC,102%,115%,112%,106%,108%,122%,115%,113%,149%,103%,,104%,110%,93.3%,102%,107%,106%,
O=C1Nc2ccc3c(c2/C1=C\c1cc2c(cc1Br)OCO2)OCO3,29.3%,14.4%,35%,65.2%,-45.5% (active),2.7% (active),-7.11% (active),,-14.5% (active),1.49% (active),27.8%,-38.7% (active),7.57% (active),4.51% (active),-2.7% (active),43.6%,-6.85% (active),
N#Cc1c(-c2ccccc2)nc(SCC(=O)N2CCN(c3ccccc3)CC2)[nH]c1=O,90.6%,95.7%,97.9%,98.5%,115%,101%,112%,111%,106%,101%,91.2%,108%,111%,,92.5%,103%,106%,
C=C[C@@H]1C[C@@H]2Cc3cc(Cl)ccc3N1O2,92.4%,84.9%,99.4%,97.8%,102%,101%,112%,109%,97.1%,101%,105%,92.5%,96.7%,,98.2%,94.2%,97.3%,
Cc1nc2ncccc2nc1Nc1ccc(S(=O)(=O)Nc2ccccn2)cc1,92.2%,84.5%,93.6%,103%,102%,89.1%,72.6%,,92.9%,98.2%,83.3%,109%,102%,92.7%,92%,99.5%,97.8%,91.2%
O=C(N/N=C/C=C\c1ccccc1)C(=O)N/N=C/C=C/c1ccccc1,103%,102%,105%,112%,112%,111%,106%,,116%,110%,102%,121%,106%,100%,104%,109%,109%,100%
CCOC(=O)c1ccc(NC(=O)N2CC(C)OC(C)C2)cc1 (configuration not stated),98.7%,63.1%,101%,94%,96.8%,99.5%,73.6%,109%,101%,100%,97.8%,105%,106%,96.4%,102%,105%,108%,
Nc1nc(=O)c2ccccc2s1,109%,94.8%,121%,99.6%,125%,104%,122%,131%,112%,113%,101%,102%,,103%,107%,107%,112%,
COc1ccc(-c2nc(SCCC(C)C)nc(Nc3ccc(F)c(Cl)c3)c2C#N)cc1,57.3%,95.5%,65.8%,102%,-43.1% (active),96%,60.3%,57.3%,65%,81.4%,97.1%,79.1%,54.8%,69.1%,68.3%,102%,102%,
Cc1csc(NC(c2ccccc2)c2c(C)nc3ccccn23)n1 (configuration not stated),94.9%,79.2%,102%,101%,104%,97.3%,108%,110%,95.5%,99%,97%,102%,96.3%,,91%,105%,99.8%,
Cc1ccc2nc(Cl)cc(=O)n2c1,97.8%,96.1%,117%,94%,117%,102%,123%,135%,93.7%,117%,102%,106%,108%,107%,105%,121%,107%,
C/C(=N/NC(=S)Nc1ccccc1)c1nc2ccc(Cl)cc2[nH]1,-36.1% (active),5.52% (active),-39.8% (active),-35.8% (active),-79.3% (active),-17.7% (active),7.58% (active),-59.5% (active),,-12.7% (active),-94.9% (active),-84.5% (active),-76.9% (active),-85.4% (active),-27% (active),-89.9% (active),-82.5% (active),-68.3% (active)
Cc1ccc(Cc2c(C=O)nc(N)[nH]c2=O)c2ccccc12,63.5%,99.6%,89.6%,117%,97.6%,96.6%,106%,,109%,103%,87.9%,107%,103%,103%,88.2%,101%,102%,95.5%
N#C/C(=C1C=C/C(=N/O)C(Cl)=C/1)c1ccc(Cl)cc1,78.5%,20.7%,66.3%,129%,88.9%,121%,45.4%,31.7%,87.7%,63.1%,87.2%,29.5%,59.2%,13.7%,1.93% (active),101%,-46.4% (active),
Cc1c(C(=N)C(C#N)C#N)c(=N)oc2c1ccc1ccccc12,26.1%,44.7%,80.8%,104%,95.3%,104%,-2.09% (active),95.5%,69.8%,83.8%,73.9%,83.6%,92.2%,,79.6%,80.3%,101%,
COc1ccc(-c2nc(/C=C3/C(=O)Nc4ccc(F)cc43)c3ccccn23)cc1,79.1%,93.3%,98.5%,133%,101%,117%,87.4%,114%,118%,111%,104%,113%,87.7%,48.7%,62%,104%,102%,
CN(C)CCCC(C#N)c1ccccc1 (configuration not stated),96.2%,108%,112%,117%,113%,107%,132%,117%,121%,108%,111%,115%,106%,100%,107%,105%,111%,
O=[N+]([O-])c1cc(Cl)c2[nH]c3c(Cl)cc([N+](=O)[O-])cc3c2c1,2.53% (active),3.11% (active),-2.33% (active),9.08% (active),-24.8% (active),-11.9% (active),9.12% (active),16.8%,,6.85% (active),-0.691% (active),-2.12% (active),5.45% (active),,2.09% (active),34.8%,,4.93% (active)

Compound,growth [1],growth [2],growth [3],growth [4],growth [5],growth [6],growth [7],growth [8],growth [9],growth [10],growth [11],growth [12],growth [13],growth [14],growth [15],growth [16],growth [17],growth [18]
Cc1cc(N/N=C/c2nc(-c3ccccc3)oc2C)c2cc(Cl)ccc2n1,-13.7% (active),-39.4% (active),-41.7% (active),-88.5% (active),-89.6% (active),76.4%,-83.7% (active),-92.5% (active),-48.9% (active),-62.5% (active),87%,-95.6% (active),-73.3% (active),-71.9% (active),-94.2% (active),-77.4% (active),-83.3% (active),
CCOC(=O)c1c(/N=C2\SC(=O)/C(=C\C(=O)OC)N2NC)sc2c1CCN(C(=O)OCC)C2,103%,95.3%,103%,102%,99.1%,109%,102%,106%,103%,103%,91.7%,101%,105%,98.7%,95%,,99.1%,
O=S(=O)(CC(O)(c1ccccc1)c1ccccc1)CC(O)(c1ccccc1)c1ccccc1,118%,94.7%,75.8%,94.9%,80.9%,77%,66.5%,77.1%,65.3%,86.1%,102%,89.9%,89.6%,80.9%,77.7%,,87.6%,
CN(CCCCCl)P(=O)(OCc1ccc([N+](=O)[O-])o1)C(F)(F)C[C@H](NC(=O)CNC(=O)c1ccc(N=[N+]=[N-])cc1)C(=O)NCCc1ccc(O)cc1 (some centres not stated),9.22% (active),87.3%,107%,123%,95.2%,113%,84.3%,109%,84.4%,103%,79%,41.5%,37.6%,61.6%,78.4%,98.4%,91.1%,
NC(=S)N/N=C1\CCCC(C(F)(F)F)C1 (configuration not stated),78.7%,71.1%,84.5%,103%,97.7%,108%,13.7%,,111%,87.7%,96.3%,105%,98.5%,27.3%,8.77% (active),104%,,
Cc1nc2ncccc2nc1Nc1ccc(S(=O)(=O)Nc2cncs2)cc1,102%,88.4%,103%,96.4%,98.6%,86.2%,51%,,92.8%,98%,83%,114%,102%,82.2%,97.5%,95.1%,97.7%,82.7%
CCOC(=O)C1CCNC(=O)C1=O (configuration not stated),88.9%,96.8%,110%,104%,119%,117%,130%,122%,119%,105%,107%,113%,108%,107%,107%,104%,109%,
CN(C)c1nc2c(N)ncnc2n1C1OC(CO)C(O)C1O (configuration not stated),99%,92.1%,107%,97.6%,123%,116%,111%,108%,106%,114%,99.9%,112%,109%,99.4%,105%,110%,105%,
N/C(=N\C(N)=N\c1nc2ccccc2s1)c1ccncc1,19.7%,45.8%,75.6%,96.6%,100%,89.4%,58.2%,39.7%,80.3%,33%,61.7%,1.82% (active),35.2%,42.4%,47.7%,79.1%,52.1%,
O=C(O)Cc1cccc(=O)c(O)c1C(=O)O,103%,88.8%,105%,96.4%,117%,107%,110%,114%,112%,117%,102%,109%,106%,100%,102%,106%,104%,
COc1cc(Cn2cc3c(c2)-c2oncc2CC3)cc(OC)c1OC,11.3%,22.8%,16.6%,41.2%,48%,-5.27% (active),1.48% (active),-40.5% (active),7.08% (active),-13.9% (active),36.7%,-29.9% (active),27.1%,13.2%,8.52% (active),12.1%,3.04% (active),
CCCCN(CCCC)C(=N)c1ccnc2ccccc12,92.7%,83.1%,110%,104%,94%,112%,98.3%,104%,,110%,120%,105%,100%,,104%,102%,,118%
NC(N)=N/N=C/c1ccc(-c2ccc(-c3cc(Cl)cc(Cl)c3)s2)cc1,2.59% (active),-9.01% (active),33.1%,90.5%,38.6%,,-16.7% (active),-81.5% (active),80.8%,-19.2% (active),95.7%,1.1% (active),-66.3% (active),-39.9% (active),-75.9% (active),,-62.4% (active),28.8%
N=C(N)c1ccc(-c2ccc(-c3ccc4ccccc4c3)s2)cc1,6.46% (active),60.7%,102%,110%,100%,,91.3%,102%,104%,98.8%,96.2%,36.6%,19.3%,67.9%,78.6%,100%,40.7%,97.6%
COc1ccc(Nc2nc(N)nc3c2CCN(Cc2ccc(OC)cc2OC)C3=O)cc1,60.2%,41.9%,82.6%,72.5%,91.2%,90.5%,,88%,82.7%,93.4%,74.9%,79.2%,80%,87.7%,49.9%,94.2%,85.1%,75.9%
COc1ccc2cc(-c3ccc(-c4ccc(C(=N)N)cc4)s3)ccc2c1,30.4%,91%,101%,103%,97.3%,,69.6%,-15.4% (active),105%,106%,97.9%,108%,84.6%,73.2%,71.3%,101%,66.4%,91.2%
O=C(NS(=O)(=O)c1ccc2ccccc2c1)n1cc(-c2ccncc2)c(-c2ccc(Cl)c(O)c2)n1,61.8%,60.2%,72.5%,89.8%,,81.8%,60.2%,133%,72.4%,87.6%,100%,51.6%,95.2%,114%,39.2%,,103%,78.6%
COc1ccc(-c2ccc(-c3ccc(C(=N)N)cn3)s2)cc1OC,63.1%,89%,102%,103%,96.1%,,101%,109%,97.2%,108%,94.4%,103%,90.3%,84.9%,80.2%,109%,95.9%,84.6%
Nc1nc(-c2ccccc2)c(CCCOc2ccc(NC(=O)CBr)cc2)c(=O)[nH]1,117%,112%,98.3%,104%,92.1%,125%,125%,,99.1%,106%,100%,94.6%,,78.8%,103%,107%,109%,
